In PubChem BioAssay (NCI):
Compounds without any hit were thinned out: in the full panel of roughly 83,000, 20% have a hit.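 Percent growth is the endpoint: 0 to 100 indicates growth inhibition (40 means 60% inhibition), 0 means no net growth, and negative values indicate cell death.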 Active and inactive are the calls of the source. How the source made its calls: active means growth percent below 10; inactive means the rest.

Key:
Test in all cases: NCI-60 one-dose screen, 48 h (100 = growth as untreated, 0 = no growth, -100 = all killed)
Details in all cases: 10 µM unless noted
[1] = tested on: SK-MEL-2 melanoma
[2] = tested on: EKVX NSCLC
[3] = tested on: SN12C renal
[4] = tested on: UO-31 renal
[5] = tested on: TK-10 renal
[6] = tested on: ACHN renal
[7] = tested on: A498 renal
[8] = tested on: CCRF-CEM leukemia
[9] = tested on: MOLT-4 leukemia
[10] = tested on: SR leukemia
[11] = tested on: RPMI-8226 leukemia
[12] = tested on: OVCAR-8 ovarian
[13] = tested on: OVCAR-5 ovarian
[14] = tested on: OVCAR-4 ovarian
[15] = tested on: SK-OV-3 ovarian
[16] = tested on: IGROV1 ovarian
[17] = tested on: OVCAR-3 ovarian
[18] = tested on: HS 578T breast
[19] = tested on: NCI/ADR-RES ovarian
[20] = tested on: T-47D breast

Measured: growth

CCCS(=O)(=O)Nc1ccc(F)c(C(=O)c2c[nH]c3ncc(-c4ccc(OCCCC5CCCCN5)nc4)cc23)c1F (stereo not given)
inactive: [1] 58.5% | [2] 89.7% | [3] 62.5% | [4] 102% | [5] 81.2% | [6] 92.3% | [7] 64.8% | [8] 56.5% | [9] 43.1% | [10] 43.1% | [11] 64% | [12] 88.9% | [13] 78.1% | [14] 83.6% | [15] 11.6% | [16] 31.7% | [17] 89.6% | [19] 100% | [20] 17.7%
active: [18] 9.28%

CC(C)(C)c1ccc(O)c(Cc2cc(C(C)(C)C)ccc2O)c1
active: [8] 0.931%
inactive: [1] 80% | [2] 78.5% | [3] 87.5% | [4] 85.7% | [5] 94.2% | [6] 106% | [7] 87.3% | [9] 64.6% | [10] 24.5% | [11] 47.7% | [12] 90.3% | [13] 120% | [14] 95.6% | [15] 102% | [16] 101% | [17] 103% | [18] 93.3% | [19] 100% | [20] 78.6%

CC(C)Cc1cc(CNC(=O)C2[C@H]3CN(C(=O)c4ccccc4)C[C@@H]23)nn1-c1ccccc1 (stereo not given in full)
inactive: [1] 83.8% | [2] 92.8% | [3] 99.1% | [4] 74.9% | [5] 73.2% | [6] 92.2% | [7] 96.6% | [8] 89.7% | [9] 80.6% | [10] 90.4% | [11] 84.7% | [12] 77.9% | [13] 97.9% | [14] 104% | [15] 76.8% | [16] 107% | [17] 100% | [18] 97.9% | [19] 93.8% | [20] 74.2%

Cc1nnc(/N=C2\NC(=O)/C(=C/c3ccc(N(C)C)cc3)S2)s1
inactive: [1] 83.1% | [2] 82.8% | [3] 83.8% | [4] 70.6% | [5] 87.3% | [6] 71.8% | [7] 67% | [8] 62.6% | [9] 80.8% | [10] 44.2% | [11] 58.9% | [12] 78.6% | [13] 99.9% | [14] 75.4% | [15] 72% | [16] 60% | [17] 45.4% | [18] 85.6% | [19] 52.2% | [20] 73.6%

CCOC(=O)c1c(C(F)(F)F)n([O-])c2ccc(Cl)cc2[n+]1=O
active: [1] -57.2% | [2] -8.8% | [3] -21.4% | [4] -44.3% | [5] -92.7% | [6] -97.8% | [7] -76.4% | [8] -45.7% | [9] -48.5% | [10] -33.6% | [11] -69.8% | [12] -42.6% | [13] -27.8% | [14] -35.3% | [16] -30.3% | [17] -70.5% | [19] 8.49% | [20] -53%
inactive: [15] 66.6% | [18] 13.8%

COc1ccc2cc(/C=C3\N=C(c4cc(OC)c(OC)c(OC)c4)OC3=O)c(OC)nc2c1
inactive: [1] 106% | [2] 103% | [3] 94.2% | [4] 95.8% | [5] 106% | [6] 101% | [7] 99.5% | [8] 111% | [9] 94.8% | [10] 95.8% | [11] 104% | [12] 98.4% | [13] 108% | [14] 101% | [15] 96.5% | [16] 109% | [17] 109% | [18] 97.2% | [19] 105% | [20] 96.5%

Cc1nc(C)c(C)nc1C
inactive: [1] 97.9% | [2] 109% | [3] 101% | [4] 93.4% | [5] 95.7% | [6] 114% | [7] 102% | [8] 89.5% | [9] 99.8% | [10] 108% | [11] 104% | [12] 91.8% | [13] 115% | [14] 114% | [15] 96.5% | [16] 108% | [17] 109% | [18] 85.6% | [19] 109% | [20] 92.5%

Oc1c(CCl)cc(Cl)cc1Cc1cc(Cl)cc(Cc2cc(Cl)cc(CCl)c2O)c1O
inactive: [2] 21% | [4] 32% | [5] 17.7% | [6] 22.7% | [8] 13.5% | [9] 21% | [10] 40.8% | [12] 16.7% | [13] 79.8% | [14] 48% | [15] 36% | [16] 37.8% | [17] 19.2% | [18] 26.1% | [19] 14% | [20] 22.1%
active: [1] -16.6% | [3] 8.92% | [7] -4.67% | [11] 4.65%

COc1cc(/C=C/CO)cc(OC)c1O[C@@H]1O[C@H](CO)[C@@H](O)[C@H](O)[C@H]1O
inactive: [1] 108% | [2] 95% | [3] 96.8% | [4] 97.1% | [5] 98.7% | [6] 109% | [7] 77.2% | [8] 96.2% | [9] 94.8% | [10] 95.2% | [11] 99.3% | [12] 98.8% | [13] 92.4% | [14] 100% | [15] 100% | [16] 104% | [17] 108% | [18] 96.4% | [19] 106% | [20] 93.1%

CC(=O)OCC1SC(OC(C)=O)C(NC(=O)/C=C/CCl)C(OC(C)=O)C1OC(C)=O (stereo not given)
inactive: [1] 79.9% | [2] 102% | [3] 89.4% | [4] 102% | [5] 93.8% | [6] 92.1% | [7] 96.3% | [8] 83.7% | [9] 88.1% | [10] 86.2% | [11] 95.2% | [12] 98.2% | [13] 148% | [14] 101% | [15] 86.4% | [16] 105% | [17] 102% | [18] 93.5% | [19] 103% | [20] 90.6%

COc1cc([C@H](C)c2ccc3ccccc3c2)cc(OC)c1OC
active: [17] -19.7%
inactive: [1] 28.3% | [2] 30.9% | [3] 48.3% | [4] 42.1% | [5] 61.4% | [6] 35.1% | [7] 12.7% | [8] 16% | [9] 13.5% | [10] 23.5% | [11] 15.9% | [12] 23.2% | [13] 62.1% | [14] 40.6% | [15] 31% | [16] 36% | [18] 30.2% | [19] 17.9% | [20] 42.2%

COc1cc2nc3c(=O)n(-c4ccc(C#N)cc4)cnn3c(=O)c2cc1OC
inactive: [1] 94.4% | [2] 93.9% | [3] 99% | [4] 83.6% | [5] 104% | [6] 100% | [7] 113% | [8] 143% | [9] 91.3% | [10] 94.1% | [11] 115% | [12] 108% | [13] 93.4% | [14] 97% | [15] 101% | [16] 103% | [17] 92.9% | [18] 90.8% | [19] 100% | [20] 100%

CS(=O)(=O)O[C@@H]1C(=O)N(c2cc3c4ccccc4ccc3c3ccccc23)[C@H]1c1ccc(F)cn1
active: [17] -12.7% | [18] 7.01%
inactive: [1] 14.4% | [2] 47.1% | [3] 40.6% | [4] 46.9% | [5] 81.7% | [6] 52% | [7] 14.6% | [8] 10.4% | [9] 24.3% | [10] 11.4% | [11] 19.8% | [12] 27.4% | [13] 58.3% | [14] 66.5% | [15] 41.7% | [16] 51.7% | [19] 20.2% | [20] 32.5%

O=c1c2ccccc2oc2ccc(OCCCCCCN3CCCCCC3)cc12
inactive: [1] 76.9% | [2] 62.8% | [3] 55% | [4] 41.8% | [5] 66.3% | [6] 65.7% | [7] 70.2% | [8] 43.3% | [11] 13.3% | [12] 50.3% | [13] 58.9% | [14] 46.6% | [15] 72.4% | [16] 46.2% | [17] 59.8% | [18] 81.9% | [19] 54.2% | [20] 21.5%
active: [9] 6.07% | [10] 1.08%

CCCCn1c(=O)c(/C=C/C(=O)/C=C/c2ccc(O)c(OC)c2)cc2ccc(Cl)cc21
active: [4] 6.03% | [8] 2.91% | [9] 8.28% | [10] 3.78% | [11] -14.2% | [12] -4.03% | [16] 6.29% | [17] -26.2%
inactive: [1] 42.1% | [2] 40.1% | [3] 12.3% | [5] 54.2% | [6] 19.9% | [7] 77.6% | [13] 49.6% | [14] 26.1% | [15] 59.2% | [18] 47.8% | [19] 14.8% | [20] 25.3%
